Drawing on PubChem BioAssay AID652054 (National Center for Advancing Translational Sciences (NCATS), 2013), this text covers max response, negative = inhibition for 87 molecules.

Screen size: about 360,000 compounds; about 9,100 (2.5%) were called active. Roughly 4% stayed inconclusive and do not appear here. The sample holds actives, similar compounds and a random draw of the others, so the mix is not that of the screen. No stated cut-off is given here; in the data, active means max response below about -50%; inconclusive means no clear call, values can overlap the other calls; inactive means above that.
On the % scale 0 is the no-effect control and ±100 the full control effect.

Sequence of D(3) dopamine receptor (Homo sapiens) (P35462 whole entry, looked up): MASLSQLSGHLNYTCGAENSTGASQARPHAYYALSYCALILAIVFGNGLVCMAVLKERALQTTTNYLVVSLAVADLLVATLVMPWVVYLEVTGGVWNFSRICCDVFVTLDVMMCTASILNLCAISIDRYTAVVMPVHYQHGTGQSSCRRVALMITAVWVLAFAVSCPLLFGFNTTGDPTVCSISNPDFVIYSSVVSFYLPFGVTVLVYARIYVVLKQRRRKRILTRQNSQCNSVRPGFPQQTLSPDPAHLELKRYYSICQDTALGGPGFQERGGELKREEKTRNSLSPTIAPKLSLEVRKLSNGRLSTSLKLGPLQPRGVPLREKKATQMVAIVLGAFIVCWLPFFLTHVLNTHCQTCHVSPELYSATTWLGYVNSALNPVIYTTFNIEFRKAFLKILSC

The target in this assay is D(3) dopamine receptor (Homo sapiens) (UniProt P35462). The experiment in a line: qHTS of D3 Dopamine Receptor Antagonist: qHTS. Particulars: D3R cells, DiscoveRx beta-arrestin luminescence, antagonist mode; active compounds read low. The gist of the method:
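Cells plated overnight at 1500 cells/well, then exposed to library compounds with dopamine controls for 90 minutes at 37 degrees C. DiscoveRx reagent added for 30–60 minutes at room temperature; luminescence read, quantitative HTS format.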
For orientation: qHTS replaces the single test concentration by a dilution series.
As to `CCCC(=O)N1CCC1(C)C(=O)NS(=O)(=O)c1ccc(Cl)cc1` (configuration not stated), the max response, negative = inhibition was 3.58% (inactive).
As for `COC(=O)[C@H]1C[C@H](OC(=O)NCc2ccccc2)[C@@]2(O)CN(S(=O)(=O)c3ccc(C)cc3)CC2[C@H]1C(=O)OC` (some centres not stated), the max response, negative = inhibition was -0.452% (inactive).
Consider `CSc1ncnc2c1ncn2CCCNCc1ccco1`, for which the max response, negative = inhibition was 0.282% (inactive).
In the case of `Cc1ccc(/C=N/NC(=O)C2=NNC(c3ccccc3)(c3ccccc3)C2)c(O)c1`, the max response, negative = inhibition was 15.1% (inactive).
Consider `Cc1cccc(-n2c(O)c(C=Nc3ccccc3N)c(=O)[nH]c2=O)c1`, for which the max response, negative = inhibition was -114% (active).
`CN(C)C(=O)c1cccc(-c2cnc3sc(NCc4ccc5c(c4)OCO5)nn23)c1`: the max response, negative = inhibition is 59.7% (inactive).
As for `CCN1C(=S)N[C@@H](CCc2ccccc2)[C@H](C(=O)OC)[C@H]1C`, the max response, negative = inhibition was -63% (active).
The value for `COc1ccc([C@@H]2[C@@H]3C(=O)N(C(C)(C)C)C(=O)[C@@H]3[C@]3(Cc4ccccc4)C(=O)N(c4cccc(Br)c4)C(=O)N23)cc1` was 8.03% (inactive); that for `OC[C@@H]1CN(Cc2ccc(-c3ccccc3)cc2)C[C@H](n2cnc3c(NC4CCCC4)ncnc32)O1` was 36% (inactive); that for `Cc1ccc(C(O)c2ncc(-c3ccccc3F)[nH]2)cc1F` (configuration not stated) was -0.345% (inactive).
Consider `NC(c1csc(NC(=O)Nc2cccc(C(F)(F)F)c2)n1)C1CCCCC1` (configuration not stated), for which the max response, negative = inhibition was 13.3% (inactive).
In the case of `Cc1cc(C(=O)NC2CCN(Cc3ccccc3)CC2)n[nH]1` it was -81.2% (active); in that of `O=C(Cc1ccc([N+](=O)[O-])cc1)N/N=C/c1ccco1`, 3% (inactive); in that of `C#CCOCCOCCOCCNc1nc(N2CCN(C(=O)Cn3cc(CCO)nn3)CC2)nc(N2CCN(C(=O)[C@H](CCCCN)n3cc(CCCC)nn3)CC2)n1`, 15.4% (inactive).
Regarding `COc1cc(CNc2ncnc3c2ncn3[C@H]2CN(Cc3cccs3)C[C@@H](CO)O2)cc(OC)c1OC`, the max response, negative = inhibition is 13% (inactive).
In the case of `S=C(NCCCc1ccccc1)Nc1ccc(Br)cc1` it was 11.9% (inactive); in that of `O=C(CSc1nc2cccc(F)c2c(=O)n1-c1ccccc1)Nc1ccc2c(c1)CCC2`, -3.93% (inactive); in that of `Clc1cccc(Cl)c1OCCOCCNCc1ccccc1`, 43.5% (inactive).
In the case of `Cc1ccc(CN2CCN(/N=C/c3ccco3)CC2)c(C)c1` it was -78.6% (active).
On to `COCCCNc1ccn2nc(-c3ccc(CC(C)C)cc3)cc2n1`, for which the max response, negative = inhibition was 31.5% (inactive).
In the case of `CCc1cccc(CC)c1N1C(=O)CC(Sc2ccccc2N)C1=O` (configuration not stated) it was -0.919% (inactive); in that of `CC(=O)N1CCN(Cc2cc(=O)oc3cc(C)ccc23)CC1`, 10.4% (inactive).
`COc1ccc(NC(=O)COC(=O)C2COc3ccccc3O2)cc1` (configuration not stated): the max response, negative = inhibition is -20.1% (inactive).
The value for `CCOC(=O)[C@]12CCCC=C1N(CCC1=CCCCC1)C(=O)[C@H](CC(=O)N1CCN(C(=O)c3ccco3)CC1)C2` was 0% (inactive); that for `CC1(Oc2ccc(Cl)cc2)CCN(Cc2csc3ccccc23)C1` (configuration not stated) was -85.5% (active).
As to `COc1cc2c(cc1OC)C(C(C)C)=NC(C)(C)C2`, the max response, negative = inhibition was -19.9% (inactive).
On to `CCOC(=O)C(=Cc1ccccc1)C(=O)c1ccccc1`, for which the max response, negative = inhibition was -59.2% (active).
For `O=C1Nc2ccc([N+](=O)[O-])cc2C1=Nc1cccc(CO)c1`, the max response, negative = inhibition is -77.4% (active).
In the case of `O=S1(=O)C[C@@H](N2CCN(CCO)CC2)[C@H](COCc2ccccc2)N1`, the max response, negative = inhibition is 1.72% (inactive).
As to `Cc1ccc(Cn2cc(CN3CC(N4CCN(C)CC4)CS3(=O)=O)nn2)cc1` (configuration not stated), the max response, negative = inhibition is -6.65% (inactive).
On to `Cc1nc2ccccn2c(=O)c1NC(=O)c1ccc(Br)o1`, for which the max response, negative = inhibition was 0% (inactive).
Take `CNc1cncc(-c2cccc(C(=O)N3CCOCC3)c2)n1`: the max response, negative = inhibition was 13.3% (inactive).
The value for `O=C(Nc1cccc(Cc2ccccc2)c1)Nc1ccc2nc([C@@H]3O[C@H](CO)[C@@H](O)[C@H](O)[C@H]3O)[nH]c2c1` was 32.8% (inactive); that for `COc1ccc(-c2coc3c(C(=O)NC(C)C)cccc23)c(C)c1` was 71.6% (inactive).
Consider `OC(c1ccccc1)c1nc(-c2cnc3ccccc3c2)cs1` (configuration not stated), for which the max response, negative = inhibition was 4.32% (inactive).
For `CC(C)CC1C(=O)N(Cc2cn(CC3CCCCC3)nn2)CCS(=O)(=O)N1Cc1ccc(-c2ccc(Cl)cc2)cc1` (configuration not stated), the max response, negative = inhibition is -20.8% (inactive).
Regarding `S=C(NN=Cc1ccccn1)Nc1ccccn1`, the max response, negative = inhibition was -27% (inactive).
In the case of `CN1CCN(CCCCOc2cccc3ccccc23)CC1` it was -59% (active).
As to `COc1ccc(CCNC(=O)Nc2ccc3c(c2)c(=O)n(C)n3C)cc1OC`, the max response, negative = inhibition was 6.66% (inactive).
The value for `Cc1nnc(OCC(=O)NCCC2=CCCCC2)c2ccccc12` was -80.1% (active); that for `COc1cc(C(O)c2nc(-c3cnn(C)c3)cs2)ccc1F` (configuration not stated) was -2.22% (inactive).
Regarding `COC(=O)C[C@H]1C=C[C@H](NC(=O)c2ccc(F)cc2)[C@@H](CO)O1`, the max response, negative = inhibition is 0% (inactive).
Take `CCCCn1nnnc1C1(C)CCC(=O)N1Cc1ccc(OC)c(OC)c1` (configuration not stated): the max response, negative = inhibition was 27.1% (inactive).
As to `Cc1ccc2c(c1)C1CN(C)CCC1N2S(=O)(=O)c1cccc(F)c1` (configuration not stated), the max response, negative = inhibition is -54.7% (active).
For `O=C(NCc1cccnc1)c1cc(C2CCCCN2C(=O)CCc2ccccc2)on1` (configuration not stated), the max response, negative = inhibition was -10.2% (inactive).
Take `Cc1c(C(=O)NCC2CC2)sc(=O)n1Cc1cccc(F)c1`: the max response, negative = inhibition is 11.5% (inactive).
For `O=C(/C=C/c1ccc(Cl)c([N+](=O)[O-])c1)c1ccc(O)cc1`, the max response, negative = inhibition is -79.6% (active).
As for `COc1ccc(C(=O)NC(=O)CSc2nnc(-c3ccco3)n2-c2ccccc2)cc1`, the max response, negative = inhibition was -3.83% (inactive).
`O=C(OCc1ccccc1)N1CCC2CC1c1cc(N3CCN(S(=O)(=O)c4cc(Cl)cc(Cl)c4)CC3)ccc12` (configuration not stated): the max response, negative = inhibition is -1.81% (inactive).
In the case of `CCCc1ccc(S(=O)(=O)N2CCN(C(=O)c3cc(C)on3)CC2)cc1` it was 15.8% (inactive).
`CCCCCn1nnnc1-c1nc2cc3ccccc3cc2[nH]c1=O`: the max response, negative = inhibition was -8.12% (inactive).
The value for `Clc1ccc(CN2CCCCCC2)cc1Cl` was -62.3% (active); that for `Cc1ccc(NC(=O)[C@H](Cc2ccccc2)NC(=O)CC[C@H]2O[C@@H](n3ccc(=O)[nH]c3=O)[C@H](O)[C@@H]2O)cc1C` was -15.6% (inactive).
For the molecule `CC(=O)N1CCN(CC(c2ccccc2)c2ccccc2)CC1`, the max response, negative = inhibition is 18.7% (inactive).
For the molecule `Cc1cc(OCC(=O)Nc2nccs2)c2c(C)c(C)c(=O)oc2c1`, the max response, negative = inhibition is 52.2% (inactive).
In the case of `COC(=O)C1=CN(c2c(C)cc(C)cc2C)C(N)=C(C#N)C1c1cccc(F)c1` (configuration not stated) it was 2.73% (inactive); in that of `Nc1cc(C(=O)N2CCN(c3ccccc3Cl)CC2)ccc1N1CC2CC(C1)c1cccc(=O)n1C2` (configuration not stated), 27.4% (inactive).
For the molecule `CN(C)CCCOc1ccc(-c2ccc3nccn3c2)cn1`, the max response, negative = inhibition was 1.66% (inactive).
Turning to `Cc1cc(NC(=O)c2ccc(F)cc2)ccc1NC(=O)c1ccco1`, the max response, negative = inhibition is -99.6% (active).
In the case of `CCCCN(C=O)c1c(CC)nc2c(OCCC3CCCCC3)cccn12`, the max response, negative = inhibition is -10.7% (inactive).
As to `Cc1ccc(-c2nc(CS(=O)(=O)CC(=O)NCc3ccc4c(c3)OCO4)c(C)o2)cc1`, the max response, negative = inhibition was -2.53% (inactive).
The value for `O=C(CN1CCN(S(=O)(=O)c2ccc(Br)cc2)CC1)Nc1ccccc1C(=O)c1ccccc1` was -71.6% (active); that for `COc1ccc(C(=O)N2CCCCC2c2cc(C(=O)Nc3ccccc3)no2)cc1` (configuration not stated) was -19.9% (inactive).
In the case of `CCOC(=O)C1(C)CCCN(C(=O)c2cccc(Cl)c2)C1` (configuration not stated), the max response, negative = inhibition was -16.8% (inactive).
As for `Cc1ccc(C)c(N2CCN(S(=O)(=O)c3ccc4c(c3)oc(=O)n4C)CC2)c1`, the max response, negative = inhibition was 19.9% (inactive).
As for `COc1ccc(C(C)(C)C)cc1NC(=O)CCN1C(=O)C2CCCCC2C1=O` (configuration not stated), the max response, negative = inhibition was 4.26% (inactive).
Consider `CN(C)CCOC1c2ccccc2-c2ccccc21`, for which the max response, negative = inhibition is -17.2% (inactive).
Consider `COc1cc(C(=O)NC2CCN(Cc3ccccc3)CC2)cc(Cl)c1OC(C)C`, for which the max response, negative = inhibition is -71.6% (active).
For `COc1ccccc1/C=C/CN1CCC(CO)(Cc2ccccc2)CC1`, the max response, negative = inhibition was -76.1% (active).
In the case of `O=C(N/N=C/c1ccc(Cl)cc1)c1nc2ccc([N+](=O)[O-])cc2c(=O)[nH]1` it was 9.98% (inactive); in that of `COc1ccc(CCC(C)N2CCc3ccccc3C2)cc1` (configuration not stated), -112% (active); in that of `O=C(NCCN1CCOCC1)c1ccc2c(c1)N(Cc1cccc(Cl)c1)C(=O)c1ccccc1S2(=O)=O`, -29.4% (inactive).
For the molecule `CCc1nc2ccc(C(=O)Nc3ccc(OC)c(OC)c3)cn2c1N(C)C(=O)c1cccc(OC)c1`, the max response, negative = inhibition was -28% (inactive).
For the molecule `COc1cc(OC)c(C(=O)NCc2ccc3c(c2)OCO3)cc1OC`, the max response, negative = inhibition is -7.32% (inactive).
For the molecule `CC(C)OC(=O)CC(=O)CC(O)c1cccc([N+](=O)[O-])c1` (configuration not stated), the max response, negative = inhibition is -17.6% (inactive).
For the molecule `CCN1C(=NCc2ccc(OC)cc2)N[C@@H](CCc2ccccc2)[C@H](C(=O)NCc2ccc(OC)cc2)[C@H]1C`, the max response, negative = inhibition was 4.01% (inactive).
Turning to `O=S(=O)(c1ccc(OCC(O)CN2CCN(c3ccccc3Cl)CC2)cc1)N1CCOCC1` (configuration not stated), the max response, negative = inhibition was -73% (active).
With `N#Cc1ccc(C(C(=O)NCc2ccccc2)n2c(=O)c(-c3ccco3)nc3ccccc32)cc1` (configuration not stated), the max response, negative = inhibition was -4.27% (inactive).
The value for `CCN1C(=O)/C(=C\N2CCN(c3cccc(Cl)c3)CC2)SC1=S` was -22.6% (inactive); that for `COC(=O)[C@]12CCCCC=C1N(Cc1ccccc1)C(=O)[C@H](CC(=O)NCc1ccc(C)o1)C2` was 0.174% (inactive).
In the case of `O=C(Cc1csc(Nc2nc(=S)[nH]c3ccccc23)n1)NCCCN1CCN(c2cccc(Cl)c2)CC1` it was -83.7% (active); in that of `O=S(=O)(c1ccc(Cl)cc1)c1nc(-c2ccccc2F)oc1NCCN1CCOCC1`, -10.5% (inactive).
Turning to `OC[C@@H]1CN(Cc2cccs2)C[C@H](n2cnc3c(NC4CCCC4)ncnc32)O1`, the max response, negative = inhibition is 18.9% (inactive).
Turning to `CCOC(=O)C1=CC[C@@H](c2ccccc2)N(S(=O)(=O)c2ccc(C)cc2)[C@H]1c1ccc(CC)cc1`, the max response, negative = inhibition is 4.64% (inactive).
With `CCN(CC)CCNCc1ccc(OCc2ccc(Cl)nc2)c(OC)c1`, the max response, negative = inhibition is -23.1% (inactive).
In the case of `CCCCCc1c(-c2ccc(OC)c(OC)c2)ncn1CCc1ccccc1OC`, the max response, negative = inhibition is -3.21% (inactive).
Turning to `CCOc1ccc(-n2c(O)c(/C=N/Nc3nc(C)cc(C)n3)c3ccccc3c2=O)cc1`, the max response, negative = inhibition was -56.4% (active).
